# Measured values as given in PubChem BioAssay (NCATS).
# Inconclusive results are not listed. Activity calls are given as the source filed them. Calls come from the whole dose curve; as a rule, active = well fitted curve in the direction sought with a large enough effect; inconclusive = small, poorly fitted or top-dose-only effect, or another doubt; inactive = no such curve, though single readings can be large; an effect the other way counts as inactive or inconclusive.
# Assay: qHTS Assay for Identifying Gametocytocidal Compounds (AID 743244); note: potency is the fitted concentration of half-maximal effect;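 for max response: % is set by controls: 0 for no effect and ±100 for the full control effect; actives lower the fluorescent signal which means gametocytes are killed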
# Conditions: P. falciparum 3D7 stage III-V gametocytes, alamarBlue, 72 h; max response: active compounds read low
# Method in brief: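 Fluorescence at Ex 525/Em 598 nm, recorded 24 h after alamarBlue addition, reports residual metabolic activity of 3D7 gametocytes (stages III–V) following 72 h compound exposure at 37 °C, 5% CO2.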
SMILES,Potency,max response
CCCCCCCCCCCCCC[N+](C)(C)C,14.1 µM (active),
O=C1CC[C@H](C(=O)N2CCCCC2)N1,,-15.9% (inactive)
Cc1cccc(N(C)C(=S)Oc2ccc3c(c2)CCC3)c1,,14.9% (inactive)
C[C@H]1C[C@H]2[C@@H]3CCC4=CC(=O)C=C[C@]4(C)[C@H]3C(=O)C[C@]2(C)[C@@]1(O)C(=O)CO,,-0.729% (inactive)
COc1ccccc1OCC1CNC(=O)O1 (stereo not given),,-14.2% (inactive)
NC(=O)COCCN1CCN(C(c2ccccc2)c2ccc(Cl)cc2)CC1 (stereo not given),,-3.31% (inactive)
O=C1[C@@H]2[C@H]3CC[C@H](C3)[C@@H]2C(=O)N1CCCCN1CCN(c2ncccn2)CC1,,4.19% (inactive)
CC1(C)S[C@@H]2[C@H](NC(=O)C(c3ccccc3)S(=O)(=O)O)C(=O)N2[C@H]1C(=O)O (stereo not given in full),,-17.7% (inactive)
CN1CC(=O)N2[C@H](c3ccc4c(c3)OCO4)c3[nH]c4ccccc4c3C[C@@H]2C1=O,,-3.23% (inactive)
Cc1ccccc1N1CCN(CCc2nnc3n2CCCC3)CC1,,-15.7% (inactive)
CC(=O)N[C@@H](CCC(N)=O)C(=O)O,,4.31% (inactive)

# Assay: qHTS assay for measurement of the activity of small molecule inhibitors on Zika virus induced Caspase-3 activity in human iPSC derived neural progenitor cells (hNPCs) (AID 1224857); note: % of control where 0% means no effect; nearly all actives have a fitted effect of over 65% in size
# Conditions: hNPCs ZIKV-induced caspase-3/7, Caspase-Glo luminescence, 6 h; series mostly up to 45.7 µM; activity change, negative = inhibition: at the top concentration
# Method in brief: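 Zika virus (2 FFU/cell) infection of human iPSC-derived NPCs, 6 h, following 1 h compound preincubation. Read-out: Caspase-Glo 3/7 luminescence.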
row,SMILES,"activity change, negative = inhibition"
1,O=[N+]([O-])c1ccc(-c2nc(-c3ccc(F)cc3)c(-c3ccncc3)[nH]2)cc1,-12.9% (inactive)
2,CO/N=C(/C(=O)N[C@@H]1C(=O)N2C(C(=O)[O-])=C(C[n+]3ccn4ncccc43)CS[C@H]12)c1nsc(N)n1,4.96% (inactive)
3,CCCCCCCCCCCCCCCC[n+]1ccccc1,1.23% (inactive)
4,O=C(O)CCC(=O)OC[C@@H](NC(=O)C(Cl)Cl)[C@H](O)c1ccc([N+](=O)[O-])cc1,-24.5% (inactive)
5,CC(NCCC(c1ccccc1)c1ccccc1)c1ccccc1 (stereo not given),19.3% (inactive)
6,CCN(CC)CCNC(=O)c1ccc(NS(C)(=O)=O)cc1,-4.15% (inactive)
7,O=C1NC(=O)/C(=C/c2ccc3c(c2)OC(F)(F)O3)S1,9.61% (inactive)
8,CCN1CCN(c2cc(-c3ccc(F)cc3)c3c(n2)CCCCCC3)CC1,71.7% [at 20.5 µM] (inactive)
9,C1N2CN3CN1CN(C2)C3,-26.9% (inactive)
10,O=C(COCCOCCOCC(=O)Nc1c(I)cc(I)c(C(=O)O)c1I)Nc1c(I)cc(I)c(C(=O)O)c1I,-5.47% (inactive)
11,CCOC(=O)O[C@]1(C(=O)OCCl)CC[C@H]2[C@@H]3CCC4=CC(=O)C=C[C@]4(C)[C@H]3[C@@H](O)C[C@@]21C,-2.59% (inactive)
12,Nc1ccc2cc3ccc(N)cc3nc2c1,1.96% (inactive)
13,CCCCCCCCCCCCCCCCCCNC(=O)OC1CCN(C(=O)OC[C@H](COC(=O)N(Cc2cccc[n+]2CC)C(=O)c2ccccc2OC)OC)CC1,-10.8% (inactive)
14,CC[C@@H]([C@H](C)O)n1ncn(-c2ccc(N3CCN(c4ccc(OC[C@@H]5CO[C@@](Cn6cncn6)(c6ccc(F)cc6F)C5)cc4)CC3)cc2)c1=O,12.9% (inactive)
15,CC(=O)Nc1ccc(S(=O)(=O)Nc2cc(C)on2)cc1,-9.54% (inactive)
16,OCc1cccnc1,19.1% (inactive)
17,CCCCNc1ccc(C(=O)OCCN(CC)CC)cc1,7.56% (inactive)
18,CC(C)(c1ccc(O)cc1)c1ccc(O)cc1,-3.6% [at 92.8 µM] (inactive)
19,O=C(O)[C@@H](O)[C@H](O)[C@H](O)[C@@H](O)C(=O)O,2.12% (inactive)

row,SMILES,"activity change, negative = inhibition"
1,CNC[C@H](O)[C@@H](O)[C@H](O)[C@H](O)CO,3.84% (inactive)
2,CC(COc1ccccc1)NN (stereo not given),-7.21% (inactive)
3,O=C(O)CCCC[C@@H]1SC[C@@H]2NC(=O)N[C@@H]21,-3.27% (inactive)
4,CCCC(=O)O[C@]1(C(=O)CCl)[C@@H](C)C[C@H]2[C@@H]3CCC4=CC(=O)C=C[C@]4(C)[C@@]3(F)C(=O)C[C@@]21C,-0.794% (inactive)
5,CCCCCCCCCCCCCC[N+](C)(C)C,-17.7% (inactive)
6,O=C1CC[C@H](C(=O)N2CCCCC2)N1,-1.68% (inactive)
7,CC(C)N(CCC(=O)c1ccc2ccccc2c1)Cc1ccccc1,-6.17% (inactive)
8,Cc1cccc(N(C)C(=S)Oc2ccc3c(c2)CCC3)c1,-7.34% (inactive)
9,Clc1ccc2c(c1)N=C(N1CCNCC1)c1ccccc1N2,21.6% (inactive)
10,C[C@H]1C[C@H]2[C@@H]3CCC4=CC(=O)C=C[C@]4(C)[C@H]3C(=O)C[C@]2(C)[C@@]1(O)C(=O)CO,-3.06% (inactive)
11,COc1ccccc1OCC1CNC(=O)O1 (stereo not given),19.2% (inactive)
12,NC(=O)COCCN1CCN(C(c2ccccc2)c2ccc(Cl)cc2)CC1 (stereo not given),-7.41% (inactive)
13,O=C1[C@@H]2[C@H]3CC[C@H](C3)[C@@H]2C(=O)N1CCCCN1CCN(c2ncccn2)CC1,-8.06% (inactive)
14,CC1(C)S[C@@H]2[C@H](NC(=O)C(c3ccccc3)S(=O)(=O)O)C(=O)N2[C@H]1C(=O)O (stereo not given in full),-7.71% (inactive)
15,CN1CC(=O)N2[C@H](c3ccc4c(c3)OCO4)c3[nH]c4ccccc4c3C[C@@H]2C1=O,-1.13% (inactive)
16,Cc1ccccc1N1CCN(CCc2nnc3n2CCCC3)CC1,9.6% (inactive)
17,CC(=O)N[C@@H](CCC(N)=O)C(=O)O,-11.8% (inactive)
18,COc1cccc2c1[C@@H]1CN(CCCCn3c(=O)[nH]c4c(sc5ncc(-c6ccccc6)nc54)c3=O)C[C@@H]1CO2,21.4% (inactive)

# Assay: qHTS assay for measurement of the activity of small molecule inhibitors on Zika virus induced Caspase-3 activity in human astrocytoma cells (AID 1224859);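 note: plate controls were ZIKV-infected untreated cells for no effect and uninfected cells for full effect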
# Conditions: SNB-19 ZIKV-induced caspase-3/7, luminescence, 6 h; series mostly up to 45.7 µM; activity change, negative = inhibition: at the top concentration
# Method in brief: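 Caspase activation in ZIKV-infected SNB-19 cells (2 FFU/cell, 6 h) measured by Caspase-Glo 3/7 luminescence after 30 min RT; compound pre-incubated 1 h; normalised to uninfected and infected controls.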
row,SMILES,"activity change, negative = inhibition"
1,O=[N+]([O-])c1ccc(-c2nc(-c3ccc(F)cc3)c(-c3ccncc3)[nH]2)cc1,-23.2% (inactive)
2,CO/N=C(/C(=O)N[C@@H]1C(=O)N2C(C(=O)[O-])=C(C[n+]3ccn4ncccc43)CS[C@H]12)c1nsc(N)n1,-7.09% (inactive)
3,CCCCCCCCCCCCCCCC[n+]1ccccc1,67.4% (inactive)
4,O=C(O)CCC(=O)OC[C@@H](NC(=O)C(Cl)Cl)[C@H](O)c1ccc([N+](=O)[O-])cc1,-11% (inactive)
5,CC(NCCC(c1ccccc1)c1ccccc1)c1ccccc1 (stereo not given),14% (inactive)
6,CCN(CC)CCNC(=O)c1ccc(NS(C)(=O)=O)cc1,-5.89% (inactive)
7,O=C1NC(=O)/C(=C/c2ccc3c(c2)OC(F)(F)O3)S1,-4.07% (inactive)
8,CCN1CCN(c2cc(-c3ccc(F)cc3)c3c(n2)CCCCCC3)CC1,-23.5% [at 20.5 µM] (inactive)
9,C1N2CN3CN1CN(C2)C3,-8.71% (inactive)
10,O=C(COCCOCCOCC(=O)Nc1c(I)cc(I)c(C(=O)O)c1I)Nc1c(I)cc(I)c(C(=O)O)c1I,-12.3% (inactive)
11,CCOC(=O)O[C@]1(C(=O)OCCl)CC[C@H]2[C@@H]3CCC4=CC(=O)C=C[C@]4(C)[C@H]3[C@@H](O)C[C@@]21C,-1.76% (inactive)
12,Nc1ccc2cc3ccc(N)cc3nc2c1,-4.52% (inactive)
13,CCCCCCCCCCCCCCCCCCNC(=O)OC1CCN(C(=O)OC[C@H](COC(=O)N(Cc2cccc[n+]2CC)C(=O)c2ccccc2OC)OC)CC1,17.4% (inactive)
14,CC[C@@H]([C@H](C)O)n1ncn(-c2ccc(N3CCN(c4ccc(OC[C@@H]5CO[C@@](Cn6cncn6)(c6ccc(F)cc6F)C5)cc4)CC3)cc2)c1=O,-1.14% (inactive)
15,CC(=O)Nc1ccc(S(=O)(=O)Nc2cc(C)on2)cc1,4.91% (inactive)
16,OCc1cccnc1,2% (inactive)
17,CCCCNc1ccc(C(=O)OCCN(CC)CC)cc1,7.56% (inactive)
18,CC(C)(c1ccc(O)cc1)c1ccc(O)cc1,-4.32% [at 92.8 µM] (inactive)
19,O=C(O)[C@@H](O)[C@H](O)[C@H](O)[C@@H](O)C(=O)O,9.19% (inactive)

row,SMILES,"activity change, negative = inhibition"
1,CNC[C@H](O)[C@@H](O)[C@H](O)[C@H](O)CO,0.509% (inactive)
2,CC(COc1ccccc1)NN (stereo not given),12.9% (inactive)
3,O=C(O)CCCC[C@@H]1SC[C@@H]2NC(=O)N[C@@H]21,2.41% (inactive)
4,CCCC(=O)O[C@]1(C(=O)CCl)[C@@H](C)C[C@H]2[C@@H]3CCC4=CC(=O)C=C[C@]4(C)[C@@]3(F)C(=O)C[C@@]21C,-15.6% (inactive)
5,CCCCCCCCCCCCCC[N+](C)(C)C,88% (inactive)
6,O=C1CC[C@H](C(=O)N2CCCCC2)N1,-17.3% (inactive)
7,CC(C)N(CCC(=O)c1ccc2ccccc2c1)Cc1ccccc1,11.3% (inactive)
8,Cc1cccc(N(C)C(=S)Oc2ccc3c(c2)CCC3)c1,2% (inactive)
9,Clc1ccc2c(c1)N=C(N1CCNCC1)c1ccccc1N2,-6.03% (inactive)
10,C[C@H]1C[C@H]2[C@@H]3CCC4=CC(=O)C=C[C@]4(C)[C@H]3C(=O)C[C@]2(C)[C@@]1(O)C(=O)CO,1.52% (inactive)
11,COc1ccccc1OCC1CNC(=O)O1 (stereo not given),1.73% (inactive)
12,NC(=O)COCCN1CCN(C(c2ccccc2)c2ccc(Cl)cc2)CC1 (stereo not given),3.63% (inactive)
13,O=C1[C@@H]2[C@H]3CC[C@H](C3)[C@@H]2C(=O)N1CCCCN1CCN(c2ncccn2)CC1,11% (inactive)
14,CC1(C)S[C@@H]2[C@H](NC(=O)C(c3ccccc3)S(=O)(=O)O)C(=O)N2[C@H]1C(=O)O (stereo not given in full),-3.42% (inactive)
15,CN1CC(=O)N2[C@H](c3ccc4c(c3)OCO4)c3[nH]c4ccccc4c3C[C@@H]2C1=O,18.5% (inactive)
16,Cc1ccccc1N1CCN(CCc2nnc3n2CCCC3)CC1,2.34% (inactive)
17,CC(=O)N[C@@H](CCC(N)=O)C(=O)O,14.1% (inactive)
18,COc1cccc2c1[C@@H]1CN(CCCCn3c(=O)[nH]c4c(sc5ncc(-c6ccccc6)nc54)c3=O)C[C@@H]1CO2,22.6% (inactive)
